# Source: the supplement of paper PMC13094657
# ± gives the standard deviation of the averaged measurements.
# What was measured:
# [1] = system: MDA-MB-231; assay: cell viability relative to vehicle unstimulated control (fraction); higher = more viable cells; settings: pre-treatment time: 18 h then 24 h IFNg/TNF
# [2] = system: MDA-MB-231; assay: kynurenine production, fold change vs DMSO IFNg/TNF control; higher = more kynurenine produced (less inhibition); settings: pre-treatment time: 18 h then 24 h IFNg/TNF
# Summary of the method: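 Fold change over cytokine-stimulated vehicle wells on the same plate is the measure used for kynurenine production, averaged across duplicate plates in the first screening round. MDA-MB-231 cells, seeded 24 h beforehand at 7 × 10^4/well in 96-well plates, were pre-treated 18 h with each natural product in 0.1% DMSO and stimulated 24 h at 37°C with IFNγ (1 U/ml) and TNF (6.25 ng/ml). Supernatants were read at 492 nm following trichloroacetic acid and p-dimethylaminobenzaldehyde treatment, against 0–100 μM standards.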
# 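Wherever cell viability relative to vehicle unstimulated control is given: viability of the cells left after supernatant collection, read with Deep Blue dye added for 4 h, as absorbance at 570 nm minus 600 nm.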
SMILES,cell viability [1],kynurenine production [2]
CC[C@@H](C(=O)[C@@H](C)[C@@H](O)[C@H](C)CCc1ccc(C)c(O)c1C(=O)O)[C@H]1O[C@](CC)([C@H]2CC[C@](O)(CC)[C@H](C)O2)C[C@@H]1C [Lasalocid (sodium)] (compound dose: 10 uM),0.865 ± 0.04,0.37 ± 0.0038
CC1OC2OC3C(OCC(O)C3O)OC(=O)C34CCC(C)(C)CC3C3=CCC5C6(C)CC(O)C(OC7OC(CO)C(O)C(O)C7OC7OCC(OC(=O)CC(C)(O)CC(=O)OC1C(OC1OCC(O)C(O)C1O)C2O)C(O)C7O)C(C)(CO)C6CCC5(C)C3(C)CC4O (configuration not stated) [Tubeimoside II] (compound dose: 10 uM),0.387 ± 0.0057,0.21 ± 0.0034
C[C@H]1O[C@@H](Oc2ccc(COC(=O)CC(O)(CC(=O)OCc3ccc(O[C@@H]4O[C@H](CO)[C@@H](O)[C@H](O)[C@H]4O)cc3)C(=O)Oc3ccc(O[C@H]4O[C@H](CO)[C@@H](O)[C@H](O)[C@H]4O)cc3)cc2)[C@H](O)[C@@H](O)[C@@H]1O (some centres not stated) [Parishin] (compound dose: 10 uM),0.985 ± 0.054,0.792 ± 0.13
C[C@@H]1CC[C@@]2(OC1)O[C@H]1C[C@H]3[C@@H]4CC=C5C[C@@H](O)C[C@@H](O)[C@]5(C)[C@H]4CC[C@]3(C)[C@H]1[C@@H]2C [Ruscogenin] (compound dose: 10 uM),1.01 ± 0.037,1.32 ± 0.2
CCOC(=O)/C=C/c1ccccc1 [Ethyl cinnamate] (compound dose: 10 uM),0.988 ± 0.085,1.14 ± 0.11
C=C1CC[C@@H]2[C@](C)(CO[C@@H]3O[C@H](CO)[C@@H](O)[C@H](O)[C@H]3O)CCC[C@@]2(C)[C@@H]1CCC1=CCOC1=O [Neoandrographolide] (compound dose: 10 uM),0.953 ± 0.034,0.893 ± 0.012
C=C1C(=O)[C@]23[C@H](O)[C@H]1CC[C@H]2[C@@]12CO[C@]3(O)[C@@H](O)[C@@H]1C(C)(C)CC[C@@H]2O [Oridonin] (compound dose: 10 uM),0.917 ± 0.017,0.73 ± 0.054
CC(C)=CCC[C@](C)(O[C@@H]1O[C@H](CO)[C@@H](O)[C@H](O)[C@H]1O)[C@H]1CC[C@]2(C)[C@@H]1[C@H](O)C[C@@H]1[C@@]3(C)CC[C@H](O)C(C)(C)[C@@H]3[C@@H](O[C@@H]3O[C@H](CO)[C@@H](O)[C@H](O)[C@H]3O[C@@H]3OC[C@@H](O)[C@H](O)[C@H]3O)C[C@]12C [Notoginsenoside R1] (compound dose: 10 uM),0.909 ± 0.066,1 ± 0.038
C=C1C(=O)[C@@]23[C@H](O)C[C@@H]4C(C)(C)C(=O)CC[C@@]4(C)[C@@H]2CC[C@@H]1[C@H]3O [Glaucocalyxin A] (compound dose: 10 uM),0.832 ± 0.078,0.109 ± 0.029
CC(C)(O[C@@H]1O[C@H](CO)[C@@H](O)[C@H](O)[C@H]1O)[C@@H]1CC[C@](C)([C@H]2[C@@H](O)C[C@@]3(C)[C@@H]4C[C@H](O)[C@H]5C(C)(C)[C@@H](O[C@@H]6OC[C@@H](O)[C@H](O)[C@H]6O)CC[C@@]56C[C@@]46CC[C@]23C)O1 [Isoastragaloside IV] (compound dose: 10 uM),0.924 ± 0.083,1.23 ± 0.33
CC(C)=CCC[C@](C)(O)[C@H]1CC[C@]2(C)[C@@H]1[C@H](O)C[C@@H]1[C@@]3(C)CC[C@H](O)C(C)(C)[C@@H]3[C@@H](O[C@@H]3O[C@H](CO)[C@@H](O)[C@H](O)[C@H]3O[C@@H]3OC[C@@H](O)[C@H](O)[C@H]3O)C[C@]12C [Notoginsenoside R2] (compound dose: 10 uM),1.04 ± 0.031,1.24 ± 0.12
Cc1cc(O)cc(O[C@@H]2O[C@H](CO)[C@@H](O)[C@H](O)[C@H]2O)c1 [Orcinol glucoside] (compound dose: 10 uM),1.05 ± 0.027,0.821 ± 0.095
CC1=CC[C@@](O)(C(C)C)CC1 [Terpinen-4-ol] (compound dose: 10 uM),1.12 ± 0.0039,0.984 ± 0.17
C/C1=C\[C@@H]2[C@H](CC/C(C)=C/CC(=O)/C(C)=C/CC1)C2(C)C [5-ketocasbene/9-ketocasbene] (compound dose: 10 uM),1.155 ± 0.0076,1.03 ± 0.12
CC1=CC[C@@H](C(C)(C)O)CC1 [α-Terpineol] (compound dose: 10 uM),1.02 ± 0.059,0.896 ± 0.0054
C[C@@H]1CC[C@H]2[C@@H](C)C(=O)O[C@@H]3O[C@@]4(C)CC[C@@H]1[C@]32O4 [Deoxyartemisinin] (compound dose: 10 uM),1.28 ± 0.3,0.8521 ± 0.0034
